Experimental data published in PubChem BioAssay (NCI).
The panel holds about 83,000 compounds, 20% with a hit somewhere; the sample as a whole holds those more often.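 Percent growth is the endpoint: 0 to 100 indicates growth inhibition (40 means 60% inhibition), 0 means no net growth, and negative values indicate cell death.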

Assays:
Assay in all cases: NCI-60 one-dose screen, 48 h (100 = growth as untreated, 0 = no growth, -100 = all killed)
Details in all cases: 10 µM unless noted; active = growth percent below 10; inactive = the rest
[1] = test system: SK-MEL-2 melanoma
[2] = test system: EKVX NSCLC
[3] = test system: SN12C renal
[4] = test system: UO-31 renal
[5] = test system: TK-10 renal
[6] = test system: ACHN renal
[7] = test system: A498 renal
[8] = test system: CCRF-CEM leukemia
[9] = test system: MOLT-4 leukemia
[10] = test system: SR leukemia
[11] = test system: RPMI-8226 leukemia
[12] = test system: OVCAR-8 ovarian
[13] = test system: OVCAR-5 ovarian
[14] = test system: OVCAR-4 ovarian
[15] = test system: IGROV1 ovarian
[16] = test system: OVCAR-3 ovarian
[17] = test system: HS 578T breast
[18] = test system: NCI/ADR-RES ovarian
[19] = test system: SK-OV-3 ovarian
[20] = test system: CAKI-1 renal

Measured: growth

Nc1ncc([N+](=O)[O-])cn1
inactive: [1] 93.1% | [2] 105% | [3] 101% | [4] 90% | [5] 94.5% | [6] 109% | [7] 87.8% | [8] 98.4% | [9] 105% | [10] 104% | [11] 98.6% | [12] 95.8% | [13] 102% | [14] 106% | [15] 109% | [16] 104% | [17] 101% | [18] 105%

C=CCc1cc(OC)c(OC)c(OC)c1
inactive: [1] 108% | [2] 111% | [3] 99.5% | [4] 105% | [5] 104% | [6] 108% | [7] 100% | [8] 104% | [9] 104% | [10] 107% | [11] 110% | [12] 102% | [13] 99.2% | [14] 112% | [15] 110% | [16] 93.1% | [17] 103% | [18] 105%

C=CCNC(=S)N/C=C(/C(=O)c1ccccc1)c1ccccc1
inactive: [1] 120% | [2] 106% | [3] 93.6% | [4] 95.3% | [5] 107% | [6] 97.7% | [7] 98% | [8] 101% | [9] 99.2% | [10] 95.4% | [11] 101% | [12] 117% | [13] 97.7% | [14] 110% | [15] 106% | [16] 112% | [17] 103% | [18] 104%

Oc1ccc(CCC2CCNc3ccccc32)cc1 (stereo unspecified)
inactive: [1] 86.7% | [2] 53.5% | [3] 86% | [4] 78.9% | [5] 93.2% | [6] 66.9% | [7] 69.2% | [8] 69.1% | [9] 84.8% | [10] 75.7% | [11] 45.2% | [12] 73.4% | [13] 97.9% | [14] 63.2% | [19] 73.1% | [15] 91.1% | [16] 84.1% | [17] 91.8% | [18] 74.7%

CC12CCC3c4ccc(O)cc4CCC3C1CCC2=O (stereo unspecified)
inactive: [1] 98.7% | [2] 83.8% | [3] 96.2% | [4] 81.7% | [5] 91.1% | [6] 103% | [20] 102% | [8] 93.7% | [10] 67.4% | [11] 98.8% | [12] 100% | [13] 112% | [14] 106% | [19] 117% | [16] 112% | [17] 104% | [18] 111%

C=CCc1cc(OC)c(O)c(OC)c1
inactive: [1] 102% | [2] 101% | [3] 102% | [4] 92.5% | [5] 113% | [6] 102% | [20] 97.6% | [8] 109% | [9] 102% | [10] 87.1% | [11] 97.6% | [12] 103% | [13] 96.8% | [14] 102% | [19] 103% | [15] 113% | [16] 106% | [17] 107% | [18] 99.8%

COc1cc(C(=O)NC(=S)NCc2ccncc2)cc(OC)c1OC
inactive: [1] 89.5% | [2] 99.4% | [3] 102% | [4] 77.4% | [5] 103% | [6] 94.2% | [20] 91.4% | [8] 99.5% | [9] 86.1% | [10] 74.2% | [11] 97.2% | [12] 103% | [13] 107% | [15] 107% | [16] 105% | [17] 106% | [18] 98.2%

CC(=O)Nc1ccc(O)c(C)c1
inactive: [1] 104% | [2] 112% | [3] 102% | [4] 95.1% | [5] 93.2% | [6] 99.4% | [20] 97.5% | [8] 95.4% | [9] 85.2% | [10] 94.6% | [11] 105% | [12] 100% | [13] 104% | [14] 100% | [19] 105% | [15] 110% | [16] 107% | [17] 107% | [18] 102%

S=C=Nc1ccc2ccccc2c1
inactive: [1] 106% | [2] 103% | [3] 111% | [4] 85.1% | [5] 109% | [6] 100% | [20] 87.7% | [8] 106% | [9] 98.1% | [11] 103% | [12] 105% | [13] 107% | [15] 117% | [16] 114% | [17] 104% | [18] 102%
